From PubChem BioAssay AID722 (NMMLSC, 2007) come the findings set out here.

About 40 (3%) of roughly 1,300 compounds were called active. The sample as a whole holds a higher share of actives than the screen did. Unmarked numbers belong to inactive results. No stated cut-off is given here; in the data, active means inhibition above about 30%; inactive means the rest.

For this assay, the target named is fMet-Leu-Phe receptor (Homo sapiens) (UniProt P21462). In words: human FPR1 ligand displacement screen – cell-based, flow cytometry, SAR analysis, primary screen (AID 722). Particulars: FPR-expressing cells, fluorescent ligand binding inhibition, hits give high values, concentration not given here.
Sequence of fMet-Leu-Phe receptor (Homo sapiens) (P21462 whole entry, looked up): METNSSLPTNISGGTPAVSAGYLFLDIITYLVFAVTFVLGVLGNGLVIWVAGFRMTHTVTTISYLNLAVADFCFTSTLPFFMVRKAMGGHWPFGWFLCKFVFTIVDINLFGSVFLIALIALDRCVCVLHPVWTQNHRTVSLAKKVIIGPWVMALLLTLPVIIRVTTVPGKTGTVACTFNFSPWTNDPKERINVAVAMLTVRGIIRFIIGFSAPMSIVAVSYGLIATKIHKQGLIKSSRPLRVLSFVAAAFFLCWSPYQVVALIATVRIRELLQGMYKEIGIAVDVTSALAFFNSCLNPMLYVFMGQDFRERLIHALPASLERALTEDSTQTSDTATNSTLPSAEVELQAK
Broadly, the inhibition is the drop in the measured response relative to a control, in per cent. Regarding `CCCCCCOc1cccc(N2C(=O)C(=O)/C(=C(\O)c3ccccc3)C2c2cccc(F)c2)c1` (configuration not stated), the inhibition was 56.3% (active).

In the case of `Cc1ccc(/C(O)=C2\C(=O)C(=O)N(CC3CCCO3)C2c2ccc([N+](=O)[O-])cc2)cc1` (configuration not stated), the inhibition is -3.9%. As to `COc1ccc(N(C(=O)c2cccnc2)S(=O)(=O)c2cccs2)cc1`, the inhibition was 13%. `COc1ccc(-c2c(C)[nH]n3c(=O)cc(Cc4ccccc4)nc23)cc1`: the inhibition was -1.1%. For `Cn1c(OCc2cccnc2)nc2c1c(=O)n(Cc1ccc(F)cc1)c(=O)n2C` the value was 1%; for `Cc1ccc(/C(O)=C2\C(=O)C(=O)N(Cc3cccnc3)C2c2ccc(Br)cc2)cc1` (configuration not stated), 61.8% (active). Turning to `O=C1NC(c2ccccc2Cl)/C(=C(/O)c2ccc(Br)cc2)C1=O` (configuration not stated), the inhibition is 8.6%. Then `COc1ccc(C2/C(=C(/O)c3ccccc3)C(=O)C(=O)N2CCO)c(OC)c1` (configuration not stated), with -12.1%; and `O=C(C1=C(O)C(=O)N(c2nncs2)C1c1ccccc1F)c1cccs1` (configuration not stated), with -6.8%. For `CCOC(=O)c1c(NC(=O)Cc2ccccc2)sc2c1CCCCC2`, the inhibition is -0.4%. Regarding `CCc1ccc(C2/C(=C(/O)c3ccc(OC)cc3)C(=O)C(=O)N2CCc2c[nH]c3ccccc23)cc1` (configuration not stated), the inhibition was 3%. For `COCCCN1C(=O)C(=O)/C(=C(/O)c2ccccc2)C1c1ccc(Cl)cc1` (configuration not stated) the value was 0.5%; for `CC(=O)C1=C(O)C(=O)N(CCc2c(C)[nH]c3ccccc23)C1c1cccc(F)c1` (configuration not stated), 65.2% (active). Then `CCC(C)(C(=O)NC1CCCCC1)N(C)C(=O)Cc1cccs1` (configuration not stated), with -25.1%; and `O=C(NC(c1nnc(-c2ccccc2)o1)c1ccccc1F)c1ccc(F)cc1` (configuration not stated), with -6%. Then `O=C1CC(c2cccc(Cl)c2Cl)C2=C(CC(c3cccs3)CC2=O)N1` (configuration not stated), with -15.7%. Consider `O=C(c1cccs1)N1c2ncnn2C2(CCCCC2)[C@@H]2CCCC[C@@H]21`, for which the inhibition was 0.9%.

Consider `COc1ccc(C2CC(=O)C3=C(C2)NC(=O)CC3c2cccs2)cc1OC` (configuration not stated), for which the inhibition was -3.3%.

As for `CCc1ccc(C(=O)CSc2nc3nc(C)cc(C)c3c(=O)[nH]2)cc1`, the inhibition was 5.9%. With `O=C1NC(c2ccc(Br)cc2)/C(=C(\O)c2ccc(Cl)cc2)C1=O` (configuration not stated), the inhibition is 46.3% (active). For `O=C1NC(c2cccc(F)c2)/C(=C(/O)c2ccc(Br)cc2)C1=O` (configuration not stated) the value was 17%; for `O=C1C(=O)N(CCO)C(c2ccc([N+](=O)[O-])cc2)/C1=C(/O)c1ccc(Cl)cc1` (configuration not stated), -5.4%. Then `COCCCN1C(=O)C(=O)/C(=C(/O)c2ccccc2)C1c1ccc(C(C)C)cc1` (configuration not stated), with 54.4% (active); and `CCCCc1c(O)nc(SCCN(C)C)n(-c2ccccc2)c1=O`, with -1%; and `Cc1ccc(/C(O)=C2\C(=O)C(=O)NC2c2ccccc2)cc1` (configuration not stated), with 0.5%. Then `O=C(Oc1ccc2c(=O)c(Oc3ccccc3Cl)c(C(F)(F)F)oc2c1)c1cccs1`, with -8.1%.

On to `Cc1oc2cc(OCC(=O)O)ccc2c(=O)c1-c1ccc2c(c1)OCCO2`, for which the inhibition is 3.2%. For `C=CCC(CC=C)(NC(=O)c1cccc(C)c1)c1ccccc1` the value was 0.8%; for `O=C(c1ccccc1)N(Cc1ccco1)Cc1ccco1`, 7.4%; for `O=C1C(=O)N(CCc2c[nH]c3ccccc23)C(c2ccc(Cl)cc2)/C1=C(/O)c1ccc(F)cc1` (configuration not stated), 1.5%.

In the case of `COc1ccc(C2C(C(C)=O)=C(O)C(=O)N2Cc2ccco2)cc1OC` (configuration not stated), the inhibition was 1.8%. Then `COC(=O)c1c(NC(=O)c2cccc(Br)c2)sc2c1CCCC2`, with -4.7%. As for `CCc1cc2c(=O)c(-c3nc4ccccc4n3C)c(C)oc2cc1OC(C)=O`, the inhibition is 78.9% (active).

For `CC(C)(C)c1ccc(C2/C(=C(\O)c3ccc(F)cc3)C(=O)C(=O)N2Cc2cccnc2)cc1` (configuration not stated), the inhibition was -1.6%.

Turning to `COc1ccccc1C1CC(c2ccccc2)=NN1C(=O)c1ccccc1` (configuration not stated), the inhibition was 0%. In the case of `O=C1C(=O)N(Cc2cccnc2)C(c2ccc(Cl)cc2)/C1=C(\O)c1ccccc1` (configuration not stated), the inhibition was 8.1%. For `CCOC(=O)c1c(NC(=O)c2ccc(F)cc2)sc(C)c1C` the value was -3.4%; for `Cc1[nH]n2c(=O)cc(Cc3ccccc3)nc2c1-c1ccccc1`, 6.8%; for `O=c1c2cccnc2n(Cc2ccccc2F)c(=O)n1Cc1ccccc1`, -7.5%. For `COc1ccc(C2NC(=O)C(=O)/C2=C(\O)c2ccc(Cl)cc2)cc1` (configuration not stated) the value was -4.8%. As to `COCCCN1C(=O)C(=O)/C(=C(/O)c2ccccc2)C1c1cc(OC)ccc1OC` (configuration not stated), the inhibition is 11.4%. For `CCOC(=O)C1NN=C(C(=O)c2ccccc2)C1c1ccccc1` (configuration not stated) the value was -1%; for `COc1ccccc1-c1c(C(F)(F)F)oc2cc(OC(=O)c3ccco3)ccc2c1=O`, 59% (active).

`COc1ccc(Cn2c(=S)[nH]c3cc4ccccc4cc3c2=O)cc1`: the inhibition is -2.8%. Then `CC(C)OC(=O)c1nonc1N(C(=O)c1ccccc1)C(=O)c1ccccc1`, with -0.6%; and `O=C1CC(c2ccccc2C(F)(F)F)C2=C(CC(c3cccs3)CC2=O)N1` (configuration not stated), with 32.3% (active); and `COCCN1C(=O)C(=O)/C(=C(/O)c2ccccc2)C1c1cc(OC)ccc1OC` (configuration not stated), with 69.8% (active).

Take `CCOC(=O)c1c(NC(=O)c2ccco2)sc(C)c1C`: the inhibition is -1.8%. On to `O=C1CC(c2ccccc2)C2=C(CC(c3cccs3)CC2=O)N1` (configuration not stated), for which the inhibition is -21.7%. For `CCOC(=O)C(C#N)C(c1ccc2c(c1)OCO2)c1ccccc1OC` (configuration not stated) the value was -0.7%; for `O=C(C1=C(O)C(=O)N(CCCN2CCOCC2)C1c1cccnc1)c1cc2ccccc2o1` (configuration not stated), 22.2%. For `COc1cccc(Oc2c(C(F)(F)F)oc3cc(O)ccc3c2=O)c1` the value was 9.2%; for `CCc1cc2c(=O)c(-c3nc4ccccc4[nH]3)c(C)oc2cc1OC(C)=O`, -0.7%; for `CCc1c(C)nc2c(-c3ccccc3OC)c(C)[nH]n2c1=O`, 5.5%. For `COc1ccc(C2C(C(=O)c3ccco3)=C(O)C(=O)N2CCN2CCOCC2)cc1OC` (configuration not stated) the value was -43.5%.

Take `O=C1CSC(c2ccc(F)cc2)N1c1ccccc1F` (configuration not stated): the inhibition was -3%.

Take `O=C(O)CCc1oc2cc(O)ccc2c(=O)c1-c1nc2ccccc2[nH]1`: the inhibition was 11.1%. For `O=C(C1=C(O)C(=O)N(CCCn2ccnc2)C1c1ccc(Cl)cc1Cl)c1ccco1` (configuration not stated) the value was 1.7%; for `O=c1c2cccnc2n(Cc2ccccc2F)c(=O)n1Cc1cccs1`, -0.6%; for `Cc1onc(-c2c(Cl)cccc2Cl)c1C(=O)N1CCCC(C)C1` (configuration not stated), -2.1%.

Turning to `Cc1ccc(CN(Cc2ccco2)C(=O)c2cccc(C)c2)cc1`, the inhibition is -4.5%.

As for `O=C(C1=C(O)C(=O)N(CCCN2CCOCC2)C1c1cccnc1)c1ccco1` (configuration not stated), the inhibition is -9.2%.

Turning to `COc1cccc(C(=O)/C=C(\Nc2sc3c(c2C#N)CCC3)C(=O)O)c1`, the inhibition was -24.9%. Then `Cc1ccccc1NC(=S)N(Cc1ccco1)C(C)c1ccccn1` (configuration not stated), with -1%; and `Cc1ccccc1C(=O)N1C(=S)C(c2ccc(F)cc2)=NC12CCN(C)CC2`, with 3.3%; and `N#Cc1c(N/C(=C\C(=O)c2ccccc2)C(=O)O)sc2c1CCC2`, with 53% (active).

Take `COc1ccc(-c2c(C(F)(F)F)oc3cc(OC(=O)c4ccc(C)cc4)ccc3c2=O)cc1OC`: the inhibition was -0.2%. Regarding `CCOC(=O)c1c(NC(=O)C2CCCC2)sc2c1CCC(CC)C2` (configuration not stated), the inhibition was -13.3%. Then `O=C(Oc1ccc2c(=O)c(Oc3ccccc3Br)c(C(F)(F)F)oc2c1)c1cccs1`, with 37.2% (active); and `COc1ccc(C2C(C(=O)c3ccco3)=C(O)C(=O)N2CCN2CCOCC2)cc1` (configuration not stated), with 2.9%; and `CCOC(=O)c1c(NC(=O)c2cc(C)no2)sc(C)c1C`, with 2.2%. With `COc1ccc(-c2c(C)[nH]n3c(=O)c(Cc4ccccc4)c(C)nc23)cc1`, the inhibition was 6.3%. For `COc1ccc(C2C(C(=O)c3cccs3)=C(O)C(=O)N2CCN2CCOCC2)c(OC)c1` (configuration not stated) the value was 62% (active). Then `COCCCN1C(=O)C(=O)/C(=C(/O)c2ccccc2)C1c1ccc2c(c1)OCO2` (configuration not stated), with -1.2%; and `COc1ccc(/C(O)=C2/C(=O)C(=O)N(CCc3c[nH]c4ccccc34)C2c2ccc(C(C)C)cc2)cc1` (configuration not stated), with 43.8% (active).

Take `COc1cccc(C2C(C(=O)c3cccs3)=C(O)C(=O)N2CCc2ccccc2)c1` (configuration not stated): the inhibition was 15.8%.

Regarding `O=C(C1=C(O)C(=O)N(CCCn2ccnc2)C1c1cccnc1)c1cccs1` (configuration not stated), the inhibition is 3.5%. For `CCOC(=O)c1sc(N2C(=O)C(=O)/C(=C(/O)c3ccccc3)C2c2ccc(C(C)C)cc2)nc1C` (configuration not stated) the value was 7.9%. For `CCc1ccc(CN(Cc2ccco2)C(=O)c2ccccc2)cc1` the value was 2.2%. Then `O=C1C(=O)N(Cc2cccnc2)C(c2ccc(Br)cc2)/C1=C(\O)c1ccc(F)cc1` (configuration not stated), with -5.5%. With `CCc1cc2c(=O)c(-c3nc4ccccc4s3)c(C)oc2cc1OC(C)=O`, the inhibition was 4%. For `COC(=O)c1c[nH]n2c(=O)cc(C3CCNCC3)nc12` the value was -1.9%. Then `O=C1C(=O)N(CCN2CCOCC2)C(c2cccs2)/C1=C(\O)c1ccc(S(=O)(=O)N2CCOCC2)cc1` (configuration not stated), with -1.3%; and `O=C1C(=O)N(Cc2cccnc2)C(c2ccc(Br)cc2)/C1=C(\O)c1ccccc1` (configuration not stated), with -0.7%.

`COc1ccc2c(=O)c(-c3ccccc3)c(C(F)(F)F)oc2c1C`: the inhibition was -2.4%. Then `COc1ccc(C2/C(=C(\O)c3ccc(F)cc3)C(=O)C(=O)N2c2nnc(C)s2)cc1` (configuration not stated), with 4.6%; and `CCOC(=O)Cc1c(C)nc2c(-c3ccccc3)c(-c3ccccc3)[nH]n2c1=O`, with -11.4%.
